Compound activity as filed in PubChem BioAssay.
TGFb inhibitor = qHTS for Inhibitors of TGF-b; HepG2 CAGA-GFP TGF-b/SMAD3 reporter, GFP fluorescence, 18 h; TGF-beta stimulated, 500 pg/mL final; Potency, µM (highest dose often 46.1 µM), inactives show at the top dose activity, negative = inhibition, most hits filed as inhibitors; 1.2% of 410,000 active; note: % is set by controls: 0 for no effect and ±100 for the full control effect; nearly all actives have a fitted effect of over 65% in size
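Inhibition was scored as loss of TGF-beta-induced (500 pg/mL final, 18 hours, 37 degrees C) GFP in HEPG2 cells carrying a CAGA-GFP reporter, in DMEM with 1% FBS. Well GFP was summed per cell; Activity was normalised to unstimulated and stimulated DMSO wells, then concentration-response fitting.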
ATXN2 expr inh = Primary qHTS for Inhibitors of ATXN expression. AID 1745845, 2022. 0.72% of 360,000 active. Potency, µM (highest dose often 57 µM), for inactives: at the top dose activity change, negative = inhibition, hits mostly inhibitors. HEK-293 ATXN2-luciferase reporter, luminescence, 24 h; note: % is set by controls: 0 for no effect and ±100 for the full control effect; nearly all actives have a fitted effect of over 55% in size
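ATXN2-luciferase reporter cells (luciferase flanked by upstream and downstream ATXN2 gene portions) were treated 24 h at 37 °C with compounds at up to 57 uM. SteadyGlo luminescence gave expression; GF-AFC fluorescence gave viability.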
TDP1 cell CPT = qHTS for Inhibitors of human tyrosyl-DNA phosphodiesterase 1 (TDP1): qHTS in cells in presence of CPT | chicken DT40 Tdp1-/-;hTDP1 cells + 20 nM CPT, ATP luminescence, 48 h | Potency, µM (doses to about 46.2 µM), inactives show at the top dose activity change, negative = growth inhibition, hits mostly inhibitors | 12% of 420,000 active; note: % is set by controls: 0 for no effect and ±100 for the full control effect; nearly all actives have a fitted effect of over 55% in size
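Chicken DT40 Tdp1-/- cells complemented with human TDP1, 400 cells/well, exposed to compounds plus 20 nM camptothecin for at least 48 h at 37 C; viability read as ATP content by CellTiter-Glo luminescence.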
HepG2 tox = qHTS for Inhibitors of TGF-b: Cytotox Counterscreen; HepG2 CAGA-GFP viability, ATP luminescence, 18 h; 0.76% of 410,000 active; Potency, µM (highest dose often 46.1 µM), without a hit: top-dose activity change, negative = cytotoxicity, hits mostly cytotoxic; AID 588856, 2011
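HepG2 CAGA-GFP cells (1000/well, DMEM with 1% FBS) received compound, then TGF-beta at 500 pg/mL final, and were incubated 18 hours at 37 degrees C. Viability was read by CellTiter-Glo luminescence. Media-only wells were set as complete cell-killing and DMSO as no toxicity.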
DT40 TDP1 no CPT = qHTS for Inhibitors of human tyrosyl-DNA phosphodiesterase 1 (TDP1): qHTS in cells in absence of CPT; DT40 Tdp1-/- hTDP1 cells, no CPT, ATP luminescence, 48 h; Potency, µM (highest dose often 46.2 µM), for inactives: at the top dose activity change, negative = growth inhibition, usual class: inhibitors; 15% of 420,000 active; AID 686978, 2013; note: % is set by controls: 0 for no effect and ±100 for the full control effect; nearly all actives have a fitted effect of over 55% in size
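Cells were dispensed at 400 per well, compounds added by pin tool, plates incubated ≥48 hr at 37 °C, then CellTiter-Glo added for 30 min at room temperature before luminescence reading. Line: DT40 Tdp1-/- complemented with hTDP1; camptothecin omitted.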
S2 tox = Viability Counterscreen for Primary qHTS for Inhibitors of ATXN expression; 0.49% of 400,000 active; Potency, µM (titrated, usually from 56.7 µM), usual class: cytotoxic; S2 cells (HEK-293 line with an ATXN2-luciferase reporter) viability, CellTiter-Fluor protease fluorescence, 24 h; note: nearly all actives have a fitted effect of over 40% in size
* marks the source's active call; other numbers are inactive results; i = inactive; u = inconclusive; x = no result given. Hits are enriched below; roughly 17% of the tested compounds scored in any of these assays. Calls come from the whole dose curve; as a rule, active = well fitted curve in the direction sought with a large enough effect; inconclusive = small, poorly fitted or top-dose-only effect, or another doubt; inactive = no such curve, though single readings can be large; an effect the other way counts as inactive or inconclusive. Potency is the fitted concentration of half-maximal effect.

SMILES	TGFb inhibitor	ATXN2 expr inh	TDP1 cell CPT	HepG2 tox	DT40 TDP1 no CPT	S2 tox
C1CN(P2(N3CC3)=NP(N3CC3)(N3CC3)=NP(N3CC3)(N3CC3)=N2)CCO1 (configuration not stated)	12.9%	x	0.581µM*	-15.3%	1.3µM*	i
Cc1ccc(-c2cc(-c3ccccc3)cc(-c3ccccc3)[n+]2-c2ccc(C(=O)O)cc2)cc1	17.9%	4.7%	-2.8%	-3.0%	2.6%	i
C#CCOc1ccc(OC)cc1C(c1c(C)[nH][nH]c1=O)c1c(C)[nH][nH]c1=O	-1.2%	-2.4%	14.9%	2.7%	u	i
CC(=O)N1CCCc2cc(S(=O)(=O)N3CCCC(C(=O)N4CCN(c5ccccc5F)CC4)C3)ccc21 (configuration not stated)	-23.8%	u	3.66µM*	-14.0%	5.8µM*	u
CCN1CCN(c2cc(N3CCCC3)c([N+](=O)[O-])cc2F)CC1	0.4%	-12.2%	u	-26.0%	29.1µM*	i
Cc1c(C(=O)OC2CCCCC2)[nH]c2c1C(=O)CC(c1ccccc1)C2 (configuration not stated)	36.0%	4.6%	4.61µM*	7.2%	2.06µM*	i
COC(=O)C12CCc3c(ccc4cc(OC)ccc34)C1=CC(=O)C2 (configuration not stated)	-7.1%	4.1%	-14.7%	1.4%	u	i
CCC1C2CC3C4N(C)c5ccccc5[C@]45CC(C2C5O)N3C1O (some centres not stated)	x	x	0.461µM*	x	0.366µM*	x
O=C(NCc1cccnc1)Nc1ccc([N+](=O)[O-])cc1	-4.4%	-11.1%	u	-2.6%	-21.6%	i
COc1ccc(Cl)cc1C(=O)C1CCCN(Cc2cnc(C)s2)C1 (configuration not stated)	0.0%	-27.0%	-26.0%	-156.8%	u	i
COC(=O)C1=C(c2ccc(F)cc2F)C[C@@H]2CC[C@H]1N2C(=O)NCC1CC1	-9.6%	8.5%	-4.4%	1.7%	u	i
COc1ccc(C(C)=O)cc1CC(C(=O)c1ccc(Br)cc1)N(C)C (configuration not stated)	4.9%	22.9%	-19.4%	-8.7%	u	i
CCOc1ccc(N2C(=O)/C(=C/c3ccc(C)o3)C(=O)NC2=S)cc1	6.0%	x	u	1.6%	25.9µM*	i
O=c1[nH]c(O)c(C=NC2CCCCC2)c(=O)[nH]1	5.3%	0.3%	0.6%	0.631µM*	0.8%	u
Cc1cccc(-c2nc3ccc(C(=O)N4CCC5(CC4)OCCO5)cc3nc2-c2cccc(C)c2)c1	u	-10.3%	u	2.5%	u	i
Cc1ccc(NC(=O)CSc2nc(-c3ccco3)cc(C(F)(F)F)n2)c(C)c1	-0.3%	-19.2%	1.46µM*	6.8%	1.84µM*	u
CCC(C(N)=O)N1CCCC1=O (configuration not stated)	x	4.5%	u	x	-17.6%	i
COc1cccc(-n2c(-c3ccoc3)nc3ccccc3c2=O)c1	-1.1%	-7.3%	u	10.0%	u	i
COc1cc(C(C)=O)ccc1OCc1cc(C(=O)N(C)CCC2CCCCO2)no1 (configuration not stated)	-2.4%	x	-24.0%	-6.9%	u	i
CC(C)c1ccc(Cc2cn3cc(-c4cc5ccccc5oc4=O)nc3s2)cc1	-14.2%	19.8%	0.259µM*	1.4%	0.184µM*	u
CC(C)N(CCNC(=O)CN1CCCC1=O)C(C)C	x	-0.2%	x	x	x	x
COc1cccc(-n2c(SCC(=O)c3ccc(Cl)cc3)nc3c([nH]c4ccccc43)c2=O)c1	u	2.4%	3.66µM*	-7.6%	4.11µM*	i
CN(C)P(=O)(N(C)C)N1CC1	7.7%	-4.5%	-16.1%	1.3%	-3.5%	i
CCCCCCOc1ccc(CN2CCN(CCO)CC2)cc1	-0.5%	-35.1%	16.4µM*	-42.9%	20.6µM*	u
Cc1ccc(/C=C2\C(=O)NC(=S)N(c3cccc(F)c3)C2=O)o1	-8.1%	x	18.4µM*	-4.4%	u	u
SMILES	TGFb inhibitor	ATXN2 expr inh	TDP1 cell CPT	HepG2 tox	DT40 TDP1 no CPT	S2 tox
CCCCCCn1c(=O)c(C(=O)Nc2ncccc2C)c(O)c2ccccc21	8.9%	x	4.11µM*	-21.7%	1.64µM*	i
Cc1cccc(N2C(=O)/C(=C/c3ccc(CN(CCC#N)S(C)(=O)=O)o3)C(=O)NC2=S)c1	1.3%	-5.0%	-2.8%	7.3%	-6.3%	i
Cc1[nH]c2ccc(OCc3ccccc3)cc2c1CCN	-17.7%	0.0%	14.6µM*	-30.8%	13µM*	u
CCCCCCCSc1cc(OC)c(CCN(C)C)cc1OC	u	22.4µM*	u	-120.5%	u	x
COc1ccc(CCNCc2ccc(C)s2)cc1OC	0.6%	-26.3%	1.3%	-23.5%	-15.5%	i
CCN(CC)c1ccc(NC(=O)c2cccc(C)c2)cc1S(=O)(=O)Nc1ccccc1OC	-22.0%	-1.2%	16.4µM*	-12.4%	23.1µM*	i
CCCCCCn1c(=O)c(C(=O)Nc2cccc(C)n2)c(O)c2ccccc21	-1.3%	x	3.66µM*	4.6%	3.66µM*	i
O[N+]1=CC=CCC1=S.On1ccccc1=S.[Zn]	x	x	0.0326µM*	x	0.146µM*	x
CCCC(C)(COC(N)=O)COC(N)=O	x	x	-12.3%	x	-7.8%	x
